OvCa metastasis: ovarian cancer metastasis inhibition, 3D TME model; 0.1% of 46,000 active; SKOV3ip1-GFP adhesion/invasion on 3D omental model, fluorescence; AID 1963576; Potency, µM (series often up to 45.8 µM), for the others: top-dose activity change, negative = inhibition, usual class: inhibitors;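 note: potency is the fitted concentration of half-maximal effect; plate controls were DMSO wells for no effect and tomatine positive control wells for full effect; nearly all actives have a fitted effect of over 65% in size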
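qHTS, 4-pt dose (0.36-46 umol/L); SKOV3ip1-GFP, 1,200 cells/well, no FBS; primary omental fibroblast/mesothelial co-culture 48 h pre-grown; 2 h RT + 16 h 37 C; PBS wash, 4% PFA; GFP count 488/509 nm.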
pS6 MEF inh: inhibitors of mTORC1 signaling in Tsc2-/- p53-/- MEF cells | 0.78% of 44,000 active | AID 493208 | Potency, µM (doses to about 38.3 µM), without a hit: top-dose activity change, negative = inhibition, actives largely listed as inhibitors | Tsc2-/- p53-/- MEF, phospho-rpS6 immunofluorescence/PI, 24 h;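 note: potency is the fitted concentration of half-maximal effect; plate controls were DMSO for no effect and rapamycin for full effect; nearly all actives have a fitted effect of over 50% in size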
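Immunofluorescence of rpS6 phosphorylation in Tsc2-/-, p53-/- MEFs after 24 h compound exposure, normalized to propidium iodide signal. Activity is expressed as % positive cells, thresholded with 7.5 nM rapamycin.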
p53null 32C tox: selectivity test: cytotoxicity in p53 null cells, permissive temperature | H1299-neo p53 null cells, ATP luminescence, 24 h, 32C | Potency, µM (titrated, usually from 46.1 µM), for inactives: at the highest dose activity change, negative = cytotoxicity, usual class: cytotoxic | 0.62% of 55,000 active;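 note: potency is the fitted concentration of half-maximal effect; 0% = DMSO only and -100% = full killing by 100 µM tamoxifen; nearly all actives have a fitted effect of over 55% in size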
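H1299-neo (p53 null) cells, 600/well, treated 24 h at 32C with compound up to 46 uM; ATPlite luminescence viability, normalized to DMSO and 100 uM tamoxifen; AC50 by Hill fit.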
S16 F2sN tox: toxic to S16 Pmp22-F2sN Schwann cells; S16 Pmp22-F2sN Schwann cells viability, CellTiter-Glo, 24 h; Potency, µM (highest dose often 57.5 µM), for the others: at the highest dose activity change, negative = cytotoxicity, most hits filed as cytotoxic; 0.48% of 43,000 active; note: potency is the fitted concentration of half-maximal effect; % is set by controls: 0 for no effect and ±100 for the full control effect; nearly all actives have a fitted effect of over 65% in size
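Rat S16 Schwann reporter line, 24 h treatment with library compounds delivered at 23 nL per well. Cell viability by CellTiter-Glo luminescence.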
p53null 39C kill: kills p53 null cells at the nonpermissive temperature; H1299 p53-null (neo) cells, 39C, ATPlite viability, 24 h; Potency, µM (doses to about 46.1 µM), inactives show top-dose activity, negative = cell killing, usual class: cytotoxic; 0.97% of 55,000 active; AID 904;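 note: potency is the fitted concentration of half-maximal effect; 0% = DMSO only and -100% = full killing by 100 µM tamoxifen; nearly all actives have a fitted effect of over 50% in size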
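ATP-luminescence viability readout (ATPlite, 20 min RT) after 24 hr compound treatment at 39C of H1299-neo or H1299-p53A138V cells; titration up to 46 uM; normalized to DMSO and 100 uM tamoxifen; Hill-fit AC50.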
PMP22 txn prim: modulates PMP22 transcription in S16 Schwann cells; S16 Pmp22-F2sN Schwann cells (luciferase reporters placed in the Pmp22 gene), FLuc/NLuc coincidence luminescence, 24 h; Potency, µM (titrated, usually from 57.5 µM), without a hit: at the highest dose activity change, negative = inhibition, actives largely listed as inhibitors; 2% of 43,000 active; AID 1508649; active = clear falling dose curves in both reporters; inconclusive = both reporters move, but less clearly or upward; inactive = either reporter flat; the % is the NLuc reporter signal; note: potency is the fitted concentration of half-maximal effect; % is set by controls: 0 for no effect and ±100 for the full control effect
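Transcriptional readout in edited S16(c9) cells: two luciferases reported from the Pmp22 locus, measured in turn after 24 h compound incubation.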
NLuc saturating: counter-screen for PMP22 expression modulators: NanoLuc inhibition, saturating substrate. Potency, µM (titrated, usually from 57.5 µM), for inactives: at the highest dose activity change, negative = inhibition, hits mostly inhibitors. Secreted NLuc enzyme (filtered S16 cell medium), Nano-Glo luminescence. 4% of 690 active. shares compounds with PMP22 txn prim; note: potency is the fitted concentration of half-maximal effect; % is set by controls: 0 for no effect and ±100 for the full control effect
NLuc Km counter: NanoLuc inhibition at Km substrate, PMP22 artifact check | 5% of 690 active | shares compounds with PMP22 txn prim | AID 1508639 | secreted NLuc enzyme, coelenterazine luminescence, Km conditions | Potency, µM (highest dose often 57.5 µM), for the others: at the top dose activity change, negative = inhibition, actives largely listed as inhibitors; note: potency is the fitted concentration of half-maximal effect; % is set by controls: 0 for no effect and ±100 for the full control effect
FLuc ctr PMP22: firefly luciferase enzyme inhibition artifact for PMP22 screen; shares compounds with PMP22 txn prim; purified P. pyralis FLuc, luminescence, 10 min; Potency, µM (series often up to 57.5 µM), without a hit: top-dose activity, negative = inhibition, most hits filed as inhibitors; 690 tested, under 10 active; AID 1508640; note: % of control where 0% means no effect
Target sequence (P08659 whole entry, looked up): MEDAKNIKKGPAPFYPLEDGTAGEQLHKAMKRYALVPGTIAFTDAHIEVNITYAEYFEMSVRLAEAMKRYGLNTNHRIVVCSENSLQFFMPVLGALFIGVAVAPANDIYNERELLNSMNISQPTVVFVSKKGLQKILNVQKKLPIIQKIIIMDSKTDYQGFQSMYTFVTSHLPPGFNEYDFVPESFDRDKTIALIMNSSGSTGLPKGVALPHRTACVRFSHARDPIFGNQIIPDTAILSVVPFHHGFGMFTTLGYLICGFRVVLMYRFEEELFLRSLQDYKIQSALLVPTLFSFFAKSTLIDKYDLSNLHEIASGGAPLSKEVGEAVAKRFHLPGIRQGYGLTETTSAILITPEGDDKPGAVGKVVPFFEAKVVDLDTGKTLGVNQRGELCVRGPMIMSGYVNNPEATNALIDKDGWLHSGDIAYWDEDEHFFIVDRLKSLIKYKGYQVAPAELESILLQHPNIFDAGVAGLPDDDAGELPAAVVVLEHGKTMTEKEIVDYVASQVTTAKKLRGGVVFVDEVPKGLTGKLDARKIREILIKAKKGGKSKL
S16 viab conf: S16 Schwann cell cytotoxicity, confirmatory; Potency, µM (doses to about 57.5 µM), for the others: at the highest dose activity change, negative = viability loss, usual class: cytotoxic; 7% of 690 active; S16 Schwann cells viability, CellTiter-Glo ATP luminescence, 24 h; AID 1508641; shares compounds with PMP22 txn prim; note: potency is the fitted concentration of half-maximal effect; % is set by controls: 0 for no effect and ±100 for the full control effect
PMP22 txn conf: PMP22 transcription modulation, confirmatory; 22% of 690 active; Potency, µM (top dose mostly 57.5 µM), for inactives: top-dose activity change, negative = inhibition, usual class: inhibitors; S16 Schwann cells Pmp22-F2sN, dual luciferase, 24 h; shares compounds with PMP22 txn prim; AID 1508646; active = clear falling dose curves in both reporters; inconclusive = both reporters move, but less clearly or upward; inactive = either reporter flat; the % is the FLuc reporter signal; note: potency is the fitted concentration of half-maximal effect
* = called active by the depositor; i = inactive; ? = inconclusive; nt = no result given; [ ] = remark or other dose. Only some compounds are listed: those with a hit (about 3% of all), similar ones and a draw of the others. Unless noted, calls come from the whole dose curve; as a rule, active = well fitted curve in the direction sought with a large enough effect; inconclusive = small, poorly fitted or top-dose-only effect, or another doubt; inactive = no such curve, though single readings can be large; an effect the other way counts as inactive or inconclusive.

SMILES | OvCa metastasis | pS6 MEF inh | p53null 32C tox | S16 F2sN tox | p53null 39C kill | PMP22 txn prim | NLuc saturating | NLuc Km counter | FLuc ctr PMP22 | S16 viab conf | PMP22 txn conf
Cc1ccccc1N1CC(c2nc3ccccc3n2CCC2CCCCC2)CC1=O (stereo unspecified) | ? | 1% | -9% | -16% | -3% | ? | nt | nt | nt | nt | nt
Cc1ccc(S(=O)(=O)Nc2cccc(-c3ccc(N4CCCCC4)nn3)c2)s1 | -1% | 3% | 13µM* | -17% | 13µM* | -14% | nt | nt | nt | nt | nt
CC(C)(C)c1ccc(C(=O)Nc2onc3c2CCCC3)cc1 | -4% | 1% | 16µM* | ? | ? | -25% | nt | nt | nt | nt | nt
O=C(NCCc1ccccc1Cl)C1CCN(c2nc3ccccc3nc2C(F)(F)F)CC1 | -30% | 0% | -3% | ? | 2% | 9.5µM* | -1% | 9% | 4% | 21% | -26%
Cc1ccc(C(=O)c2oc3ccccc3c2NC(=O)c2nc(S(C)(=O)=O)ncc2Cl)cc1F | -14% | 1% | -3% | ? | 4% | 7.6µM* | -9% | -16% | -2% | 22µM* | 13µM*
CCOC(=O)c1c(-c2ccccc2)oc2ccc(NS(=O)(=O)c3ccc(OC)cc3)cc12 | ? | ? | 48% | ? | 51% | -20% | nt | nt | nt | nt | nt
CC1=Nc2cc(C(=O)NCCc3ccccc3)ccc2Sc2c(C)ccc(C)c21 | 2% | -13% | 15% | -3% | ? | 2.7µM* | -5% | 4% | -11% | ? | ?
Cc1ccc(NC(=O)c2nc(S(=O)(=O)Cc3ccc(F)cc3)ncc2Cl)cc1C | 11µM* | ? | 20µM* | 10µM* | ? | 7.3µM* | nt | nt | nt | nt | nt
CN(C)CCOc1cc(-c2cn[nH]c2)ccc1NC(=O)C1COc2ccccc2O1 (stereo unspecified) | 17% | nt | nt | nt | nt | nt | nt | nt | nt | nt | nt
COc1ccccc1-c1nc2c(c(SCC(=O)Nc3ccc(C)c(C)c3)n1)Cc1c(CO)cnc(C)c1O2 | 23% | -6% | 4% | -25% | -15% | 17µM* | ? | ? | -10% | -19% | ?
CC(=O)NC(CS)C(=O)O (stereo unspecified) | -23% | nt | nt | nt | nt | nt | nt | nt | nt | nt | nt
CCOC(=O)c1sc2ccccc2c1S(=O)(=O)N1CCN(c2cccc(OC)c2)CC1 | ? | ? | 10% | ? | 7% | 6.3µM* | -14% | -1% | 6% | 0% | -29%
CCOc1ccc(S(=O)(=O)NCC(c2ccco2)S(=O)(=O)c2ccc(C)cc2)cc1 (stereo unspecified) | -1% | 1% | 1% | -2% | -5% | ? | nt | nt | nt | nt | nt
Cc1ccc(NS(=O)(=O)c2ccc3[nH]c4c(c3c2)CCCCCC4)cc1Cl | ? | -18% | 61% | -9% | 15% | ? | nt | nt | nt | nt | nt
COc1cc(-c2oc3ccc(C)cc3c(=O)c2O)cc(OC)c1OC | 4% | ? | ? | -18% | ? | -95% | nt | nt | nt | nt | nt
COc1cccc(-c2cc(C(=O)Nc3cc(OC)c(OC)c(OC)c3)on2)c1 | ? | -1% | 2% | ? | -8% | 3.9µM* | ? | 11µM* | -13% | -6% | 18µM*
O=S(=O)(NCCc1csc2nc(-c3ccc(Cl)cc3)nn12)c1ccc(Oc2ccccc2)cc1 | i | 1% | -7% | -5% | 10% | 13µM* | 1% | 5% | -1% | -3% | ?
COC(=O)c1ccccc1NC(=O)C1CCCN(c2nnc(C)c3c(C)n(-c4ccccc4)nc23)C1 (stereo unspecified) | 0% | -6% | 2% | 12% | 21% | -1% | nt | nt | nt | nt | nt
CN(c1ccccc1)C(CNS(=O)(=O)c1ccccc1)c1ccccc1 (stereo unspecified) | -7% | -12% | 39% | -1% | ? | ? | nt | nt | nt | nt | nt
O=C1NC(=O)C(=Cc2ccc3nccnc3c2)S1 | -13%[23.2 µM] | nt | nt | nt | nt | nt | nt | nt | nt | nt | nt
CCN1CCC(N(Cc2ccc3c(c2)OCO3)C(=O)Nc2ccccc2OC)CC1 | 1% | -17% | -1% | 1% | -10% | 8% | nt | nt | nt | nt | nt
Cc1ccc(Nc2nccc(N(C)c3ccc4c(C)n(C)nc4c3)n2)cc1S(N)(=O)=O | 35% | nt | nt | nt | nt | nt | nt | nt | nt | nt | nt
C#C[C@]1(O)CC[C@H]2[C@H]3CCc4cc(OC)ccc4[C@H]3CC[C@@]21C | -13% | nt | nt | nt | nt | nt | nt | nt | nt | nt | nt
Cc1cc(-c2ccc(CC(=O)Nc3ccc(-c4cccnc4)cc3)cc2)ccn1 | -12% | nt | nt | nt | nt | nt | nt | nt | nt | nt | nt
Cc1ccccc1OCCn1c(CCNC(=O)C(C)C)nc2ccccc21 | nt | nt | nt | nt | 8% | nt | nt | nt | nt | nt | nt
Cc1cc(C(=O)N2CCN(c3cccc(Cl)c3)CC2)n(-c2ccccc2)n1 | 5% | nt | nt | nt | nt | nt | nt | nt | nt | nt | nt
CCC(C)NC(=O)c1ccc(-n2c(-c3ccccc3)cc3c2CCCC3)cc1 (stereo unspecified) | i | 0% | 15% | 4% | 28% | ? | nt | nt | nt | nt | nt
CCN1CCN(c2cc(C)c3cc(NC(=O)/C=C/c4cccc(OC)c4OC)ccc3n2)CC1 | ? | ? | -17% | ? | ? | -18% | nt | nt | nt | nt | nt
